Assay results reported in PubChem BioAssay (NCI).
The panel holds about 79,000 compounds, 15% with a hit somewhere; the sample as a whole holds those more often. A number with no mark means an inactive call. Calls of active or inactive are those of the source. Rule as the data show it: active = growth inhibition above about 70%; inactive = the rest.

Assays:
[1] = NCI Yeast Anticancer Drug Screen. Data for the rad50 strain (AID 155);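 also: 0% = growth of vehicle-only cultures of the same strain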; settings: S. cerevisiae rad50 strain growth inhibition, active compounds read high
How it was run: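 Compounds were tested on a yeast strain with an engineered DNA damage repair alteration; the reported value is growth inhibition normalised to vehicle treatment.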

[2] = NCI Yeast Anticancer Drug Screen. Data for the mec2-1 strain (AID 157); settings: S. cerevisiae mec2-1 strain, active compounds read high
How it was run: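 Yeast mec2-1 mutant treated with compound. Readout: growth inhibition vs vehicle controls.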

[3] = NCI Yeast Anticancer Drug Screen. Data for the sgs1 mgt1 strain (AID 161);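 also: 0% = growth of cultures given vehicle only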; settings: S. cerevisiae sgs1 mgt1 strain, active compounds read high
How it was run: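 Test agents were incubated with a DNA-repair-mutant yeast strain. Growth was then read and compared against vehicle-treated controls.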

[4] = NCI Yeast Anticancer Drug Screen. Data for the cln2 rad14 strain (AID 165);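 also: 0% = growth equal to vehicle treated cultures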; settings: S. cerevisiae cln2 rad14 strain, active compounds read high
How it was run: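 cln2 rad14 yeast strain; compound exposure; growth inhibition read vs vehicle controls.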

[5] = NCI Yeast Anticancer Drug Screen. Data for the bub3 strain (AID 167); settings: S. cerevisiae bub3 mutant strain, active compounds read high
How it was run: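 Growth of a checkpoint-deficient yeast mutant is measured after compound exposure. Values represent inhibition relative to vehicle.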

[6] = NCI Yeast Anticancer Drug Screen. Data for the mlh1 rad18 strain (AID 175); settings: S. cerevisiae mlh1 rad18 strain growth inhibition, active compounds read high
How it was run: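 Yeast w/ defined DNA-repair lesions; compound exposure; growth vs vehicle controls → % inhibition.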

[7] = at 5.0 µM (retest, dose inferred, filed as 0.5)
[8] = at 50.0 µM (retest, dose inferred, filed as 5.0)

| Structure (SMILES) | growth inhibition [1, 7] | growth inhibition [1, 8] | growth inhibition ([1]; at 50.0 µM) | growth inhibition [2, 7] | growth inhibition [2, 8] | growth inhibition ([2]; at 50.0 µM) | growth inhibition [3, 7] | growth inhibition [3, 8] | growth inhibition ([3]; at 50.0 µM) | growth inhibition [4, 7] | growth inhibition [4, 8] | growth inhibition ([4]; at 50.0 µM) | growth inhibition [5, 7] | growth inhibition [5, 8] | growth inhibition ([5]; at 50.0 µM) | growth inhibition [6, 7] | growth inhibition [6, 8] | growth inhibition ([6]; at 50.0 µM) |
| --- | --- | --- | --- | --- | --- | --- | --- | --- | --- | --- | --- | --- | --- | --- | --- | --- | --- | --- |
| CN(NC(=O)/C(=C/c1ccc2c(c1)OCO2)NC(=O)c1ccccc1)c1ccnc2cc(Cl)ccc12 | -7% | -10% | 89.7% (active) | -15% | -2% | 46% | -9% | -15% | 78% (active) | 22% | 11% | 55.6% | 8% | 33% | 72.2% (active) | 10% | 11% | 87.7% (active) |
| NC1=NOC(=O)C1Cc1ccccc1 (stereo not given) | -2% | -1% | 2.3% | 0% | -4% | 8% | -1% | -2% | 1.8% | -7% | -4% | 76.8% (active) | 2% | -3% | -6.95% | -2% | -2% | 15.6% |
| Fc1ccc(NC2=NCCN=C(Nc3ccc(F)cc3)SS2)cc1 | 0% | 70% (active) | 85% (active) | 6% | 66% | 86.5% (active) | 4% | 69% | 86% (active) | -9% | 77% (active) | 69.8% | 6% | 76% (active) | 88% (active) | 29% | 85% (active) | 80.8% (active) |
| CCCCN(CCO)CCNc1ccc(C)c2sc3ccccc3c(=O)c12 | 17% | 99% (active) | 99.7% (active) | 14% | 99% (active) | 99.8% (active) | 29% | 100% (active) | 99.6% (active) | 17% | 99% (active) | 99.7% (active) | 24% | 99% (active) | 99.6% (active) | 22% | 99% (active) | 95.5% (active) |
| O=C1Nc2c(Cl)cc(Cl)cc2/C1=N/N=C/c1ccco1 | 24% | 84% (active) | 52.6% | 26% | 83% (active) | 53.4% | 28% | 68% | 67.3% | 28% | 74% (active) | 63.2% | 21% | 83% (active) | 55.4% | 37% | 94% (active) | 89.2% (active) |
| C/C(=N\NS(=O)(=O)c1ccc(C)cc1)c1cc2ccccc2n1C | 0% | 85% (active) | 74.9% (active) | -24% | 65% | 44.2% | -17% | 82% (active) | 63.2% | -5% | 92% (active) | 78.5% (active) | 31% | 93% (active) | 60.7% | 3% | 86% (active) | 65.2% |
| Cc1nc(-c2ccc(N=Cc3ccc(N(CCOS(C)(=O)=O)CCOS(C)(=O)=O)cc3Cl)cc2)c(C)s1 | 1% | 33% | 40.1% | -68% | -1% | 13.1% | 2% | 17% | 55.3% | 6% | -4% | -9.2% | 0% | -1% | -8.8% | 4% | 37% | 73% (active) |
| O=C1c2ccccc2C(=O)c2c(NCCNCCO)ccc(O)c21 | 37% | 93% (active) | 85% (active) | 19% | 94% (active) | 84.7% (active) | 51% | 91% (active) | 86.5% (active) | 53% | 60% | 49.7% | 44% | 86% (active) | 85.3% (active) | 24% | 88% (active) | 85.8% (active) |
| O=C1C(Cl)=C(N2C(=O)CCCC2=O)C(=O)c2ccccc21 | 100% (active) | 99% (active) | 89.2% (active) | 100% (active) | 99% (active) | 90.2% (active) | 100% (active) | 99% (active) | 91.5% (active) | 99% (active) | 99% (active) | 89.8% (active) | 100% (active) | 99% (active) | 89.1% (active) | 99% (active) | 99% (active) | 88.3% (active) |
| CN(NS(=O)(=O)c1cccc([N+](=O)[O-])c1)c1ccccc1 | -2% | 19% | 98.7% (active) | 9% | 6% | 98.2% (active) | -2% | 6% | 96.5% (active) | 5% | 16% | 95.5% (active) | 0% | 39% | 98.8% (active) | -10% | 41% | 98.8% (active) |
